Results published in PubChem BioAssay (EPA / NIEHS).
Calls of active or inactive are those of the source. How the source made its calls: active means hit-call score of the fitted dose curve at least 0.9, where 1 is the maximum; inactive means score below 0.9.

Test: CCTE_Padilla_ZF_Score.Position: CCTE's 144 Hour Post-fertilization zebrafish Assay Score for Position, Padilla Lab (AID 2284409)
Method: CCTE_Padilla_ZF_Phenotype_Score is a whole embryo, multiplexed assay using zebrafish ova exposed for 144 hours post fertilization on a 96-well plate.CCTE_Padilla_ZF_Score.Position is one of one assay component(s) measured or calculated from the CCTE_Padilla_ZF_Phenotype_Score assay. It is designed to make measurements of zebrafish development as detected with brightfield microscopy of developing zebrafish embryos.Data from the assay component CCTE_Padilla_ZF_Score.Position was analyzed into 1 assay endpoints. This assay endpoint, CCTE_Padilla_ZF_Score.Position, was analyzed in the positive analysis fitting direction relative to DMSO as the negative control and baseline of activity. Using a type of viability reporter, gain-of-signal activity can be used to understand changes in developmentals as they relate to the whole embryo. To generalize the intended target to other relatable targets, this assay endpoint is annotated to the zebrafish development intended target family, where the subfamily is embryonic mobility.
Zebrafish husbandry: Wild type adult zebrafish (Danio rerio; undefined outbred stock obtained from Aquatic Research Organisms, Hampton, NH, 03842) were housed in an AAALAC-approved animal facility at 28C with a 14:10 h light: dark cycle (lights on at 08:30 h). Adult fish (2-3 females per male; density = 15-20 adults per tank) were kept in one of several 9-liter (L) flow-through colony tanks (Aquaneering Inc., San Diego, CA). All adults in a colony tank were placed in a 2 L (static) breeding tank (Aquatic Habitats, Apopka, FL) one hour prior to light onset. Typically, adults from two to three colony tanks were mated on the same day. Two hours after light onset the adults were returned to the colony tank. All embryos were gathered from each breeder tank, pooled, and placed in a 28C water bath for 2 h, followed by two washes with 0.06% bleach (v/v) in 10% Hanks' Balanced Salt Solution (13.7 mM NaCl 0.54 mM KCl, 25 uM Na2HPO4, 130 uM CaCl2 100 um MgSO4 and 420 um NaHCO3,), hereafter referred to as Hanks' solution, for 5 min in order to remove any residual bacteria or fungi. Immediately following washing, the embryos were examined, and healthy embryos were separated from dead or unfertilized eggs and moved into fresh Hanks'. Chemical exposures: Zebrafish embryos were exposed in 96-well plates. Between 6- and 8-hours post fertilization (hpf), healthy embryos (with chorions) were transferred, one embryo per well, into 96 well (0.5 mL) microtiter plates (Cell Culture-Treated, Flat-Bottom Microplate 96 well [Corning Costar, Kennebunk, ME; Cat 09-761-145]) filled with 200 uL of Hanks' solution. A random number generator was used to assign the order in which the rows of embryos were plated in 96 well plates each week. After plating, the embryos were dosed with 0.8 uL of the chemical dosing solution then immediately sealed with AlumaSeal II (Excel Scientific Inc, Victorville, CA) to prevent volatilization of the chemicals, and then placed in a leakproof secondary container. These containers were placed in an incubator maintained on a 14:10 h light: dark cycle at 26C for rearing. On 5 dpf, live larvae were gently moved out of the plate with test chemicals and into a new 96 well mesh plate (Millipore Corp., Bedford, MA) with just the Hanks' solution. Once within the mesh well plate, the animals were rinsed with 400 uL of fresh Hanks' three times, and then the plates were covered with a non-adhesive material (Microseal A, BioRad, Hercules, CA), plate lid added, and then plate sides wrapped in Parafilm (PM992, Bermis Company, Neenah, WI), and returned to the incubator. […]

Structure (SMILES) | outcome | AC50
O=CC(F)(F)C(F)(F)C(F)(F)C(F)F | inactive | 
O=CC(F)(F)C(F)(F)C(F)(F)F | inactive | 
O=C(O)CCC(F)(F)C(F)(F)C(F)(F)C(F)(F)C(F)(F)F |  | 10.7 µM (active)
FC(F)(F)C1(F)C(F)(F)C(F)(F)C(F)(F)C(F)(C(F)(F)F)C1(F)F (centres undefined) | inactive | 
FC(F)=C(F)C(F)(F)C(F)(F)C(F)(F)C(F)F | inactive | 
NC(C(F)(F)F)C(F)(F)F | inactive | 
O=C(O)CCC(F)(F)C(F)(F)C(F)(F)C(F)(F)C(F)(F)C(F)(F)F | inactive | 
FCOC(C(F)(F)F)C(F)(F)F | inactive | 
FC(OC(F)(F)C(F)(F)C(F)(F)F)C(F)(F)F (centres undefined) | inactive | 
O=C(OC(=O)C(F)(F)C(F)(F)F)C(F)(F)C(F)(F)F | inactive | 
FC1(F)C=CC(F)(F)C1(F)F | inactive | 
C=CC(F)(F)C(F)(F)C(F)(F)C(F)(F)F | inactive | 
O=P(O)(O)CCC(F)(F)C(F)(F)C(F)(F)C(F)(F)C(F)(F)C(F)(F)F | inactive | 
O=C(O)C(F)(F)OC(F)(F)C(F)(F)OC(F)(F)C(F)(F)OC(F)(F)C(F)(F)C(F)(F)C(F)(F)F |  | 8.31 µM (active)
FC(F)(F)C1(F)C(F)(F)C(F)(F)C(F)(F)C1(F)F | inactive | 
O=P(O)(O)CCC(F)(F)C(F)(F)C(F)(F)C(F)(F)C(F)(F)C(F)(F)C(F)(F)C(F)(F)F |  | 65.2 µM (active)
O=C1OC(=O)C(F)(F)C1(F)F | inactive | 
FC(F)(F)N1C(F)(F)C(F)(F)OC(F)(F)C1(F)F | inactive | 
C=CC(=O)OCCC(F)(F)C(F)(F)C(F)(F)C(F)(F)C(F)(F)C(F)(F)C(F)(F)C(F)(F)F | inactive | 
OCC(F)(F)C(F)(F)C(F)(F)C(F)(F)C(F)(F)C(F)(F)C(F)(F)C(F)(F)C(F)(F)C(F)(F)C(F)(F)F | inactive | 
CN(CCO)S(=O)(=O)C(F)(F)C(F)(F)C(F)(F)C(F)(F)C(F)(F)C(F)(F)C(F)(F)C(F)(F)F | inactive | 
O=C(CC(=O)C(F)(F)C(F)(F)C(F)(F)F)c1cccs1 | inactive | 
COC(=O)C(F)(F)C(F)(F)C(F)(F)C(F)(F)C(F)(F)F | inactive | 
O=C(F)C(F)(F)C(F)(F)C(F)(F)C(=O)F | inactive | 
